High-throughput results: PubChem, National Center for Advancing Translational Sciences (NCATS)
The list is not random: actives were taken first. Their share in the collection is about 2.2%.
BRCA1 expr act – qHTS Assay to Identify Small Molecule Activators of BRCA1 Expression; MCF7-BRCA1-FFLuc reporter, luminescence, 48 h; response scale: scaled: vehicle 0%, 10 µM genistein 100%; Potency, µM (highest dose often 46.1 µM), without a hit: top-dose activation, most hits filed as activators; hit rate 1.1% among 380,000; AID 624202, 2012; also: potency is read from the fitted curve at half-maximal effect; nearly all actives have a fitted effect of over 80% in size
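MCF7-BRCA1-FFLuc cells, 2000/well in phenol-red-free MEM, attached 2 h then treated 48 h at 37 C. Luciferase luminescence read 15 min after reagent; normalized to genistein maximum activation (10microM) and DMSO, concentration-response fitted.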
Giardia killer – Small Molecules that selectively kill Giardia lamblia: qHTS; Giardia lamblia trophozoite viability; activity change, % at 7.66 µM, hits read low; hit rate 0.15% among 340,000; in the data active = activity change below about -80%;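 also: parasites exposed to compound for two days anaerobically before the ATP read; % is scaled to controls: 0 for no effect and ±100 for the full control effect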
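Luminescent ATP signal served as the viability read-out, measured 15-30 min after adding ATP detection reagent to trophozoites that had been incubated with compounds for 48 hrs at 37 deg C anaerobically at 100 cells/well.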
TrxR1 substrate – qHTS Assay for Substrates of Mammalian Selenoprotein Thioredoxin Reductase 1 (TrxR1): qHTS; Thioredoxin reductase 1, cytoplasmic (Rattus norvegicus), O89049; purified TrxR1 substrate turnover, NADPH consumption readout; Potency, µM (series often up to 114 µM), without a hit: top-dose activity change, negative = substrate turnover; hit rate 0.01% among 390,000; also: potency is read from the fitted curve at half-maximal effect; % is scaled to controls: 0 for no effect and ±100 for the full control effect; nearly all actives have a fitted effect of over 50% in size
Target sequence (O89049 whole entry, looked up): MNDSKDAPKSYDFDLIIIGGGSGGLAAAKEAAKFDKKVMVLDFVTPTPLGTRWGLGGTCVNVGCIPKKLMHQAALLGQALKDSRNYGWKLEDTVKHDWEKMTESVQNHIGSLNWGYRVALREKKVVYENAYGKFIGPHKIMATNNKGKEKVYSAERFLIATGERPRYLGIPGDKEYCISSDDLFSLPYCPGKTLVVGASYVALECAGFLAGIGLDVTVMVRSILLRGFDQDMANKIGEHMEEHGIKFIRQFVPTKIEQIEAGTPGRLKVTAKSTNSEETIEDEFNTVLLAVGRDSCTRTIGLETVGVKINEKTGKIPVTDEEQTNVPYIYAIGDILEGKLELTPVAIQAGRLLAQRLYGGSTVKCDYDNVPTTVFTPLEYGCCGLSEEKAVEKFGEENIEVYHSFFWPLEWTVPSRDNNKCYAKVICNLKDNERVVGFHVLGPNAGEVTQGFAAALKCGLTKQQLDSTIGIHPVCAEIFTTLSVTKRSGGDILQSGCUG
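Rat TrxR1, dispensed at 90 nM, was prereduced with 400 uM NADPH (final) for 5 min at ~22 deg C, then incubated with compound 15 min before 400 uM selenite. A first-read NADPH fluorescence drop versus no-compound background flagged substrates.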
IL-2 act – qHTS of IL-2 Activators. IL-2 activation reporter assay, cell-based qHTS; stimulated with anti-CD3/CD4/CD28 beads; in transgenic mouse T cells. activation, % (series mostly up to about 46 µM). hit rate 0.065% among 360,000. AID 652025, 2013; in the data active = activation above about 50%; also: 0% is about no effect
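Using fluorescent plate cytometry, EGFP and DsRed are detected in transgenic mouse T cells stimulated 18 h at 37 degrees C with antibody-coated beads after 60 min compound pretreatment.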
mIDH1 inhibitor – qHTS for Inhibitors of mutant isocitrate dehydrogenase 1 (IDH1): qHTS | Isocitrate dehydrogenase [NADP] cytoplasmic (Homo sapiens), O75874 | IDH1-R132H enzyme, NADPH consumption, diaphorase/resazurin fluorescence | Potency, µM (doses to about 76.6 µM), inactives show top-dose activity change, negative = inhibition, usual class: inhibitors | hit rate 0.093% among 390,000 | AID 602179, 2012; also: potency is read from the fitted curve at half-maximal effect; % is scaled to controls: 0 for no effect and ±100 for the full control effect; nearly all actives have a fitted effect of over 65% in size
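IDH1-R132H (0.5 ug/mL dispensed) in pH 7.5 Tris buffer was preincubated 30 min with compound, then given a substrate mix of 0.016 mM NADPH and 2 mM alpha-KG for 80 min at room temperature; remaining NADPH was read by diaphorase/resazurin fluorescence.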
TrxR1 inh – qHTS Assay for Inhibitors of Mammalian Selenoprotein Thioredoxin Reductase 1 (TrxR1): qHTS; Thioredoxin reductase 1, cytoplasmic (Rattus norvegicus), O89049; recombinant rTrxR1, NADPH fluorescence consumption, selenite substrate; Potency, µM (top dose mostly 114 µM), without a hit: at the top dose activity change, negative = inhibition, hits mostly inhibitors; hit rate 1% among 390,000; AID 588453, 2011; also: potency is read from the fitted curve at half-maximal effect; % is scaled to controls: 0 for no effect and ±100 for the full control effect; nearly all actives have a fitted effect of over 65% in size
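Rat TrxR1 (90 nM in the dispensed reagent) was pre-reduced with 400 uM NADPH for 5 min at room temperature, then incubated with compound for 15 min. After 400 uM selenite was added, NADPH fluorescence (Ex 340/Em 450 nm) was followed for 8 min.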
Numbers without * were called inactive; ? = inconclusive; nt = not tested or not shown; [ ] = dose if it differs, or a comment. Unless noted, calls follow the shape of the dose curve; as a rule, active = well fitted curve in the direction sought with a large enough effect; inconclusive = small, poorly fitted or top-dose-only effect, or another doubt; inactive = no such curve, though single readings can be large; an effect the other way counts as inactive or inconclusive.

SMILES | BRCA1 expr act | Giardia killer | TrxR1 substrate | IL-2 act | mIDH1 inhibitor | TrxR1 inh
CCOc1ccc(N2C(=O)CC(NCC#N)C2=O)cc1 (stereo not given) | 3% | -4 | 3% | 1 | -7% | 22µM*
Cc1nn(-c2ccccc2)c(C)c1C(=O)OCC(N)=O | -2% | 10 | 4% | -1 | -3% | 22%
Cc1cc(C)c2nc(N3CCCN(C(=O)c4ccco4)CC3)c(C#N)cc2c1 | 0%[1.84 µM] | 5 | 23% | 0 | 0% | 10µM*
COc1ccc(SCC(c2ccccc2)N2CCN(CC(C)C)CCC2=O)cc1 (stereo not given) | nt | 45 | -16% | nt | nt | 39%
Cc1c2cnn(CC(=O)NC(C)C)c(=O)c2c(C)n1Cc1ccccc1Cl | nt | nt | 7% | nt | 0% | 12%
Cc1ccc(-c2nnc(N3CCN(C(=O)c4ccco4)CC3)c3ccccc23)cc1 | -11% | -4 | -5% | -1 | -1% | 56µM*
CC(=O)N1N=C(c2ccc(C)o2)CC1c1ccc(Br)cc1 (stereo not given) | 10µM* | -9 | -7% | -3 | 5% | -5%
N#C/C(=C/c1ccc(N2CCCCCC2)o1)c1cccc(F)c1 | ? | -13 | -5% | 21 | 4% | ?
O=C(COc1ccc(Br)cc1Br)NC(=O)NC1CCCC1 | 11µM* | -2 | 1%[57.1 µM] | 0 | 0% | 16%[57.1 µM]
Cn1cnc([N+](=O)[O-])c1S(=O)(=O)c1ccc(Cl)cc1 | -58% | 0 | 5%[57.1 µM] | -4 | -4% | 0.32µM*
CC1CCCCN1Cc1c(O)ccc2c(=O)c(-c3ccc(Cl)cc3)coc12 (stereo not given) | 10µM* | 21 | 62% | 0 | 9% | -1%
CC1=NN(C(C#N)c2ccccc2)C(C)(C)C1 (stereo not given) | 29% | -12 | 6% | -1 | 8% | -2%
c1ccc(-c2nc3ccccc3nc2-c2ccccn2)nc1 | -2% | -5 | -14% | 1 | 2% | -4%
O=C(CCOc1ccccc1F)N1CCN(c2ccccc2O)CC1 | 11µM* | 6 | 5%[57.1 µM] | 1 | 14% | 8%[57.1 µM]
COc1cccc(/C(C)=N/N=C(\C)c2cccc(OC)c2)c1 | 3.2µM* | -16 | -1% | 1 | 1% | 7%
CN(C1CCCCC1)S(=O)(=O)c1ccc2c(c1)c(=O)c(C(=O)NCc1ccc(Cl)cc1)cn2C | nt | nt | 46% | nt | -9% | 70%
CC1Cc2cc(S(=O)(=O)CCC(=O)Nc3ccc(OC(F)(F)F)cc3)ccc2N1C(=O)C1CC1 (stereo not given) | nt | nt | -2% | nt | -6% | 10%
COC(=O)CN1C(=O)CSc2ccc(S(=O)(=O)Nc3cccc(C)c3)cc21 | nt | nt | -5% | nt | 31% | 16%
Cc1cc(=O)oc2cc(OCC(=O)Nc3nnc(C(C)C)s3)ccc12 | -25% | 1 | 42% | 60* | -3% | -4%
O=C(CSc1nc(-c2ccccc2)no1)N1CCCCC1 | nt | nt | -8% | nt | 5% | -14%
Cc1ccccc1CN1C(=O)C(O)(c2c[nH]c3ccccc23)c2cc(Cl)ccc21 (stereo not given) | -8% | nt | 5%[11.4 µM] | nt | -7% | 4%
Cc1ccc(S(=O)(=O)/N=C2/C=C(C3C(=O)CC(C)(C)CC3=O)C(=O)c3ccccc32)cc1 | 47% | 12 | -7% | 0 | -1% | 18µM*
Cc1ccc(C)c2c1NC(C(=O)O)C1CC=CC21 (stereo not given) | 0% | -30 | 6% | nt | nt | 3.2µM*
O=C(c1cc(-c2ccc(Cl)cc2)on1)N1CCCC1 | ? | -17 | 8% | 0 | -5% | 26%
